High-throughput results deposited in PubChem BioAssay by National Center for Advancing Translational Sciences (NCATS).
HT1080 IDH1KD tx – qHTS for induction of synthetic lethality in tumor cells producing 2HG: qHTS for the HT-1080-IDH1KD cell line; HT-1080 IDH1 knockdown viability, ATP luminescence, 48 h; 360,000 compounds, 2% hits; AID 686971, 2013; Potency, µM (highest dose often 46.1 µM), inactives show at the highest dose activity, negative = toxicity, usual class: cytotoxic;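 note: 0% = DMSO wells and -100% = cell-free medium wells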
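Knockdown cells (IDH1KD HT-1080) received compounds 2 h after plating at 750 cells/well and were kept 48 h at 37 °C in 5% FBS RPMI. A CellTiter-Glo luminescence read gave % activity for curve fitting.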
DT40 TDP1 CPT – qHTS for Inhibitors of human tyrosyl-DNA phosphodiesterase 1 (TDP1): qHTS in cells in presence of CPT | chicken DT40 Tdp1-/-;hTDP1 cells + 20 nM CPT, ATP luminescence, 48 h | Potency, µM (doses to about 46.2 µM), for inactives: at the highest dose activity change, negative = growth inhibition, usual class: inhibitors | 420,000 compounds, 12% hits | AID 686979, 2013; note: % is set by controls: 0 for no effect and ±100 for the full control effect; nearly all actives have a fitted effect of over 55% in size
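Chicken DT40 Tdp1-/- cells stably complemented with human TDP1 were seeded at 400 cells/well in medium containing 20 nM camptothecin, exposed to pin-transferred compounds, and grown at 37 °C for at least 48 hr. Viability was read as ATP luminescence.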
HT1080NT lethal – qHTS for induction of synthetic lethality in tumor cells producing 2HG: qHTS for the HT-1080-NT fibrosarcoma cell line | HT-1080-NT fibrosarcoma viability, CellTiter-Glo ATP luminescence, 48 h | Potency, µM (titrated, usually from 46.1 µM), for inactives: at the top dose activity, negative = less viability, most hits filed as cytotoxic | 360,000 compounds, 1.6% hits;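 note: NT is the 2HG producing partner of a matched IDH1 knockdown line; 0% = DMSO-treated cells and -100% = media-only wells without cells; nearly all actives have a fitted effect of over 55% in size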
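Toxicity toward the 2HG-producing NT line was scored as %Activity, normalised to DMSO and no-cell wells, from CellTiter-Glo luminescence after 48 hours' treatment.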
TGFb SMAD3 inh – qHTS for Inhibitors of TGF-b. HepG2 CAGA-GFP TGF-b/SMAD3 reporter, GFP fluorescence, 18 h; TGF-beta stimulated, 500 pg/mL final. Potency, µM (top dose mostly 46.1 µM), inactives show top-dose activity, negative = inhibition, hits mostly inhibitors. 410,000 compounds, 1.2% hits. AID 588855, 2011; note: % is set by controls: 0 for no effect and ±100 for the full control effect; nearly all actives have a fitted effect of over 65% in size
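HEPG2 CAGA-GFP, 1000 cells/well; 2 h settle, 37 C; cpd via pin tool; TGF-b 500 pg/mL final; 18 h, 37 C; GFP imaging ex488/em500-530; %Activity normalised to -TGF-b and +DMSO controls; CRC fit, curve class.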
TDP1 cell noCPT – qHTS for Inhibitors of human tyrosyl-DNA phosphodiesterase 1 (TDP1): qHTS in cells in absence of CPT; DT40 Tdp1-/- hTDP1 cells, no CPT, ATP luminescence, 48 h; Potency, µM (doses to about 46.2 µM), without a hit: top-dose activity change, negative = growth inhibition, hits mostly inhibitors; 420,000 compounds, 15% hits; AID 686978, 2013; note: % is set by controls: 0 for no effect and ±100 for the full control effect; nearly all actives have a fitted effect of over 55% in size
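Stably hTDP1-transfected Tdp1-null chicken DT40 cells were treated with library compounds minus camptothecin and grown for at least 48 hr at 37 °C, after which cellular ATP was quantified by luminescence.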
HepG2 tox – qHTS for Inhibitors of TGF-b: Cytotox Counterscreen | HepG2 CAGA-GFP viability, ATP luminescence, 18 h | Potency, µM (highest dose often 46.1 µM), for the others: at the highest dose activity change, negative = cytotoxicity, most hits filed as cytotoxic | 410,000 compounds, 0.76% hits | AID 588856, 2011
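HepG2 CAGA-GFP cells (1000/well, DMEM with 1% FBS) received compound, then TGF-beta at 500 pg/mL final, and were incubated 18 hours at 37 degrees C. Viability was read by CellTiter-Glo luminescence. Media-only wells were set as complete cell-killing and DMSO as no toxicity.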
* hit, by the source's call; ? = inconclusive; / = not tested or not shown; ! = not confirmed by another sample. Most compounds without a hit are left out; they make up all but 17% or so of the library. Calls come from the whole dose curve; as a rule, active = well fitted curve in the direction sought with a large enough effect; inconclusive = small, poorly fitted or top-dose-only effect, or another doubt; inactive = no such curve, though single readings can be large; an effect the other way counts as inactive or inconclusive. Potency is the fitted concentration of half-maximal effect.

SMILES	HT1080 IDH1KD tx	DT40 TDP1 CPT	HT1080NT lethal	TGFb SMAD3 inh	TDP1 cell noCPT	HepG2 tox
O=c1c(O)c(-c2cc(O)c(O)c(O)c2)oc2cc(O)cc(O)c12	0%	11µM*!	2%	-20%	18µM*	-21%
COc1ccc(C(=O)NNC(=O)C(=O)Nc2cccc3ccccc23)cc1	-17%	?	-4%	4%	?	7%
CN(C)c1ncc2nc(-c3cc(F)cc(F)c3)c(=O)n(-c3ccccc3)c2n1	/	9%	/	/	12%	/
O=C(Nc1ccc(Cl)cc1)c1cc(S(=O)(=O)N2CCCc3ccccc32)ccc1F	/	16µM*	/	?	15µM*	-27%
CCCCc1nc(NCCNC(=O)c2ccco2)c(C#N)c2c1CSC(C)(C)C2	-3%	29µM*	-2%	-39%	23µM*	-13%
COc1ccc(CCNc2oc(COc3ccc(F)cc3)nc2C#N)cc1	-24%	18µM*	-29%	16µM*	?	-43%
CCOc1ccc2[nH]c3c(N4CCN(c5ccccn5)CC4)ncnc3c2c1	?	8.9µM*	?	-8%	16µM*	-43%
O=C(N/N=C/c1ccccc1[N+](=O)[O-])c1cccs1	3%	8%	8%	7%	-14%	-17%
N#Cc1c(Nc2ccccc2)[n+]([O-])c2ccc(Cl)cc2[n+]1[O-]	?	6.5µM*	2%	?	?	-59%
O=C(O)CSCC(=O)NCc1cccc(C(F)(F)F)c1	0%	-7%	3%	0%	5%	-1%
COc1ccc(CNC(=O)c2cccc(NC(=O)N3CCSc4ncccc43)c2)cc1	/	?	/	?	?	-16%
COc1cc2c(cc1NC(=O)c1cccc(S(=O)(=O)N(C)C)c1)oc1ccccc12	?	10µM*	-7%	1%	15µM*	-15%
C/C(=N\NC(=O)c1ccc([N+](=O)[O-])c(C)c1)c1ccccc1Cl	-15%	?	-10%	0%	21µM*	-24%
CC(=O)SCC(=O)N=c1sc2cc(F)ccc2n1C	11%	?	13%	6%	21µM*	-12%
COc1ccc(C)cc1NC(=O)CSc1ncc2c(n1)-c1ccc(Cl)cc1N(Cc1ccccc1)S2(=O)=O	/	9.2µM*	/	-24%	?	-5%
CCCCNC(=O)c1ccc2nc(CC)c(N(CC)CCN(C)C)n2c1	?	0%	3%	43%	-11%	3%
CS(=O)(=O)c1ccc2nc(NC(=O)c3ccco3)sc2c1	?	?	?	-18%	?	-36%
Cc1ccc(C)c(NC(=O)CCC(=O)NNC(=O)c2cccc([N+](=O)[O-])c2)c1	-3%	-19%	-5%	-3%	-2%	-2%
Cc1ccccc1OCC(=O)Nc1ccc2c(c1)C(=O)N(CCC(=O)O)C2=O	13%	?	0%	16%	2%	8%
O=S(=O)(c1cccs1)N1CN(Cc2cccs2)c2nc3ccccc3nc21	-17%	?	-18%	7%	16µM*	-10%
CC(Oc1cc2oc(=O)c3c(c2cc1Cl)CCC3)C(=O)N1C[C@H]2C[C@@H](C1)c1cccc(=O)n1C2 (some centres undefined)	-2%	-13%	-2%	13%	-18%	5%
COc1ccc(-c2nc3cnc(Nc4cccc(OC)c4)nc3n(Cc3cccs3)c2=O)cc1	/	5%	/	/	20%	/
CN(C(=O)c1cccc(NC(=O)Cc2ccc(NC(=O)C3CCN(C(=O)c4ccccc4)CC3)cc2)c1)C1CC1	1%	-12%	1%	2%	-13%	6%
Cc1ccc(Cl)cc1N1CCN(C(=O)C2CCN(S(=O)(=O)c3cccc4nonc34)CC2)CC1	/	12µM*	/	-3%	7.3µM*	-12%
